Experimental data: PubChem BioAssay (EPA / NIEHS)
Where “and” joins values, the source holds several entries; their conditions need not be identical. Equal entries are not always repeated. Some compounds were tested as several samples or in several runs, with calls that do not always agree. Calls of active or inactive are those of the source. How the source made its calls: active means hit-call score of the fitted dose curve at least 0.9, where 1 is the maximum; inactive means score below 0.9.

How the values were obtained:
[1] = target: Hypoxia-inducible factor 1-alpha (Homo sapiens) (UniProt Q16665); assay: ATG_HIF1a_CIS: Attagene CIS-FACTORIAL HepG2 Assay for human Hypoxia Inducible Factor 1 (HIF1A) (AID 2282951); details: HepG2 Attagene cis-factorial HIF1a reporter transcription; actives raise or lower the signal
Hypoxia-inducible factor 1-alpha (Homo sapiens), sequence (Q16665 whole entry, looked up): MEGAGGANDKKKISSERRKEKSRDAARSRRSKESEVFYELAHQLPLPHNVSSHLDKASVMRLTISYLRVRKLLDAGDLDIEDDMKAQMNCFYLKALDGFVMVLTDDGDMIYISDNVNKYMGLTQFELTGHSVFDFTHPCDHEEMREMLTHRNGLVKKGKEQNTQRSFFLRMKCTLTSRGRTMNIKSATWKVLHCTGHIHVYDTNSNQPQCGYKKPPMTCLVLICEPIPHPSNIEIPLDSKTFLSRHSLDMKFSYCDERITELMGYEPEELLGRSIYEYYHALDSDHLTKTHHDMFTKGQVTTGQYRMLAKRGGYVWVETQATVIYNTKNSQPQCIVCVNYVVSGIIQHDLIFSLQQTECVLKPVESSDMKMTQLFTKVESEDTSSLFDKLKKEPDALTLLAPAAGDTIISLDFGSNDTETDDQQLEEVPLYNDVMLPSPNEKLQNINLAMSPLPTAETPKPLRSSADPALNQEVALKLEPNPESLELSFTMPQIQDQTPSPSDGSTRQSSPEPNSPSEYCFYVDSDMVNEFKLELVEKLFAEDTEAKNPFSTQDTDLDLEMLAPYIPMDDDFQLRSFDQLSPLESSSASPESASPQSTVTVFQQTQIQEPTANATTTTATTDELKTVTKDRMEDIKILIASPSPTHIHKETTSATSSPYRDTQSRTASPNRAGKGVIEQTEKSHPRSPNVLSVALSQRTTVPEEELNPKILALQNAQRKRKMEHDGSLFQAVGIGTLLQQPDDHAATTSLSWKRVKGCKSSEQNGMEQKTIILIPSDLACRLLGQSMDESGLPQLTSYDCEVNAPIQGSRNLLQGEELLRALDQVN
In short: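 HepG2, transient cis-reporter library, 24 h dosing. RNA → RT (oligo dT) → PCR → 6-FAM primer extension → HpaI → CE. Bidirectional curve fit vs DMSO.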

[2] = target: Hepatocyte nuclear factor 6 (Homo sapiens) (UniProt Q9UBC0); assay: ATG_HNF6_CIS: Attagene CIS-FACTORIAL HepG2 Assay for human Hepatocyte Nuclear Factor 6 (HNF6) (AID 2282952); details: HepG2 Attagene cis-factorial HNF6 reporter transcription; actives raise or lower the signal
Hepatocyte nuclear factor 6 (Homo sapiens), sequence (Q9UBC0 whole entry, looked up): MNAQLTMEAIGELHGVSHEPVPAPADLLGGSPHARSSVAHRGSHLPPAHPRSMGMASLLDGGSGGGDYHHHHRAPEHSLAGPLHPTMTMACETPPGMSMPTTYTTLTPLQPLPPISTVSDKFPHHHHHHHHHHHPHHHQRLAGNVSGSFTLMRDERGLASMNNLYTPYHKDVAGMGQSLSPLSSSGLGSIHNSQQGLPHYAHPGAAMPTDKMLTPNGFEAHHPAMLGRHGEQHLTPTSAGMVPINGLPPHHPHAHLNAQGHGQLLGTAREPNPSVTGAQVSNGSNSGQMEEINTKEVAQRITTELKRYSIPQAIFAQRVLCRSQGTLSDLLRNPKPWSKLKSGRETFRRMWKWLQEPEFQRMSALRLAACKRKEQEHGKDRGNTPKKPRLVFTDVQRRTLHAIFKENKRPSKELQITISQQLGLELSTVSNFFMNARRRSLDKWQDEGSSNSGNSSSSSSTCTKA
In short: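 HepG2 cells transiently transfected with cis-element-driven multiple reporter transcription units, dosed 24 h; reporter mRNA quantified by RT-PCR, FAM primer extension, HpaI digestion and capillary electrophoresis; bidirectional fit versus DMSO baseline.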

[3] = target: Heat shock factor protein 1 (Homo sapiens) (UniProt Q00613); assay: ATG_HSE_CIS: Attagene CIS-FACTORIAL HepG2 Assay for human Heat Shock Transcription Factor 1 (HSE) (AID 2282953); details: HepG2 HSE cis-reporter, Attagene RNA transcription; actives raise or lower the signal
Heat shock factor protein 1 (Homo sapiens), sequence (Q00613 whole entry, looked up): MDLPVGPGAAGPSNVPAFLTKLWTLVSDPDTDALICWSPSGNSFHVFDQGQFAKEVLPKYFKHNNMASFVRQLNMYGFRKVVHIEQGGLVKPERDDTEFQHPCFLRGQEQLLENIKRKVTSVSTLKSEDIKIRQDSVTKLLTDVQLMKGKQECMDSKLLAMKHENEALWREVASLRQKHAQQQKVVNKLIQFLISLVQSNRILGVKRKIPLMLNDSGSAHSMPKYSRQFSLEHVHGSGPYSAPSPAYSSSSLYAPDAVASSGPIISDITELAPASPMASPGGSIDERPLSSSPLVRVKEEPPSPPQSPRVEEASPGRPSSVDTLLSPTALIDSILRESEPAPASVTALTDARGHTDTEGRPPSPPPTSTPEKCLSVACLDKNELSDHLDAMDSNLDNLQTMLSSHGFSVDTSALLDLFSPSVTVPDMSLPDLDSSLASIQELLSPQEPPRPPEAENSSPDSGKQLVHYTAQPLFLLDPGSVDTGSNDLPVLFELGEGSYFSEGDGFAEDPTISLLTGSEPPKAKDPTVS
In short: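 Endogenous transcription factor activity in transiently transfected HepG2, read as reporter mRNA by RT-PCR with fluorescent capillary electrophoresis after 24 h. Gain or loss of signal fitted versus DMSO baseline.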

[4] = target: Paired box protein Pax-6 (Homo sapiens) (UniProt P26367); assay: ATG_Pax6_CIS: Attagene CIS-FACTORIAL HepG2 Assay for human Paired Box 6 (PAX6) (AID 2282956); details: HepG2 CIS-FACTORIAL PAX6 reporter transcription, RNA readout; actives raise or lower the signal
Paired box protein Pax-6 (Homo sapiens), sequence (P26367 whole entry, looked up): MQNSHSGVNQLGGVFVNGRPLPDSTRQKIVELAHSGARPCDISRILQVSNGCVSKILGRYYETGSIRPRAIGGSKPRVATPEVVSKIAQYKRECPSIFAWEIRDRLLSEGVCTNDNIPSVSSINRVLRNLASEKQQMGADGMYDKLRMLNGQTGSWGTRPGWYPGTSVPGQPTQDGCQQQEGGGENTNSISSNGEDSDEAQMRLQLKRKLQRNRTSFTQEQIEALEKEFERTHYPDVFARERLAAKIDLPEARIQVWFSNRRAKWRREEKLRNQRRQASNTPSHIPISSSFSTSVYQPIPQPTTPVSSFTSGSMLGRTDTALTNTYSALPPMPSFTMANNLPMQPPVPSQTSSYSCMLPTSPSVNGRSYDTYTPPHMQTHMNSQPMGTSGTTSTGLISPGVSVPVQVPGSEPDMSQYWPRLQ
In short: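 HepG2 cells transiently transfected with multiplexed cis-promoter reporter units (endogenous TF activity) were dosed for 24 h. Reporter mRNA was quantified by RT-PCR, 6-FAM labeling, HpaI digestion and capillary electrophoresis; bidirectional fitting versus DMSO baseline.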

[5] = ATG_PXRE_CIS: Attagene CIS-FACTORIAL HepG2 Assay for human Pregnane X Receptor Element (PXRE) (AID 2282957); details: HepG2 Attagene CIS-FACTORIAL PXRE reporter, mRNA; actives raise or lower the signal
In short: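 HepG2 cells transiently transfected with cis-regulated multiple reporter transcription units; endogenous factor activity measured as reporter mRNA 24 h after dosing. RT-PCR, fluorescent primer extension, HpaI digestion, capillary electrophoresis; bidirectional fit versus DMSO baseline.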

[6] = ATG_PPRE_CIS: Attagene CIS-FACTORIAL HepG2 Assay for human Peroxisome Proliferator-activated Response Element (PPRE) (AID 2282958); details: HepG2 PPRE cis-element reporter, Attagene transcription factor profiling; actives raise or lower the signal
In short: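 Transcript-level reporter induction in transfected HepG2 cells after 24 h chemical exposure, quantified by fluorescence from RT-PCR products separated by capillary electrophoresis.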

[7] = ATG_Sox_CIS: Attagene CIS-FACTORIAL HepG2 Assay for human SRY-box transcription factor (SOX) (AID 2282960); details: HepG2 Attagene cis-factorial SOX reporter, mRNA; actives raise or lower the signal
In short: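 Cells were transfected with reporter constructs under cis-regulatory promoters, then exposed to chemicals for 24 h. Reporter transcripts were quantified by fluorescence after RT-PCR and capillary electrophoresis; activity was fitted in both directions against DMSO.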

[8] = ATG_MRE_CIS: Attagene CIS-FACTORIAL HepG2 Assay for human Metal Responsive Element (MRE) (AID 2282954); details: HepG2 MRE cis-reporter transcription, Attagene multiplex; actives raise or lower the signal
In short: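 Step one: transfect HepG2 with cis-regulated reporter units. Step two: dose 24 h. Step three: isolate RNA, RT-PCR, 6-FAM label, HpaI digest, capillary electrophoresis. Fit bidirectionally to DMSO.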

[9] = ATG_RORE_CIS: Attagene CIS-FACTORIAL HepG2 Assay for human RAR-related Orphan Receptor Element (RORE) (AID 2282959); details: HepG2 Attagene cis-factorial RORE reporter, mRNA; actives raise or lower the signal
In short: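 Multiplexed reporter assay measuring mRNA induction from a cis promoter element in transiently transfected HepG2 cells after 24 h treatment. Detection via RT-PCR and capillary electrophoresis fluorescence; DMSO serves as baseline.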

[10] = ATG_PBREM_CIS: Attagene CIS-FACTORIAL HepG2 Assay for human Phenobarbital-responsive Enhancer Module (PBREM) (AID 2282955); details: HepG2 PBREM cis-reporter, Attagene multiplexed transcription; actives raise or lower the signal
In short: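 HepG2, transient MRTU transfection, 24 h dosing; RNA → oligo(dT) RT → PCR → 6-FAM extension → HpaI → CE. Bidirectional fit vs DMSO.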

Measured: AC50

Cc1cc(=O)[nH]o1
active: [5] 42.8 µM
not listed: [8] | [9] | [10]
inactive: all other assays above

Cc1ccc2ccccc2c1C
active: [5] 10.1 µM
not listed: [2] | [4] | [10]
inactive: all other assays above

CC(C)(c1ccc(OCC2CO2)cc1)c1ccc(OCC2CO2)cc1 (stereo unspecified)
active: [1] 31.2 µM | [3] 60.5 µM | [4] 39.2 µM | [5] 8.18 µM | [9] 33.4 µM
inactive: [2] | [6]

CC(C)c1cccc(C(C)C)c1O
active: [5] 3.76 µM
not listed: [1] | [4]
inactive: all other assays above

CCOP(=O)(CN(CCO)CCO)OCC
not listed: [8] | [10]
inactive: all other assays above

C[C@]12CC[C@H](O)CC1=CC[C@@H]1[C@@H]2CC[C@]2(C)C(=O)CC[C@@H]12
active: [5] 27.3 µM
not listed: [1]
inactive: all other assays above

CC(C)(OO)c1ccccc1
not listed: [8] | [10]
inactive: all other assays above

Cc1ccccc1N
not listed: [6] | [8] | [10]
inactive: all other assays above

O=C1C(Cl)=C(Cl)C(=O)c2ccccc21
active: [3] 13.6 µM
inactive: [1] | [2] | [5] | [6] | [9]

O=C(Cl)c1ccc(Cl)cc1
not listed: [4] | [8] | [10]
inactive: all other assays above

N#Cc1ccccn1
inactive: [1] | [2] | [8] | [5] | [9] | [7]

CCC1(c2ccc(N)cc2)CCC(=O)NC1=O (stereo unspecified)
active: [5] 64.9 µM
inactive: [2] | [3] | [8] | [4] | [9]

CCCCCCCCC(=O)NCc1ccc(O)c(OC)c1
active: [3] 125 µM | [8] 131 µM | [5] 26.2 µM
not listed: [1] | [4]
inactive: all other assays above

BrCCBr
not listed: [3] | [8]
inactive: all other assays above

NNC(=S)NN
not listed: [8] | [10]
inactive: all other assays above

NC(=S)Nc1ccccc1
not listed: [4] | [8] | [10]
inactive: all other assays above

CCCCCCCCCl
inactive: [1] | [2] | [3] | [5] | [6]

Oc1cccc2cccnc12
active: [5] 27.5 µM and 95.5 µM
inactive: [2] | [3] | [4] | [6] | [9]

C=CC(=O)N(C)C
not listed: [4] | [8] | [10]
inactive: all other assays above

C[C@]12CCC(=O)C[C@@H]1CC[C@@H]1[C@@H]2CC[C@]2(C)[C@@H](O)CC[C@@H]12
active: [8] 87 µM and 42.6 µM | [5] 23.4 µM and 23.5 µM and 9.49 µM
inactive: [2] | [3] | [8] | [4] | [7]

C[C@H]1O[C@@H](O[C@H]2[C@@H](O)C[C@H](O[C@H]3[C@@H](O)C[C@H](O[C@H]4CC[C@@]5(C)[C@H](CC[C@@H]6[C@@H]5CC[C@]5(C)[C@@H](C7=CC(=O)OC7)CC[C@]65O)C4)O[C@@H]3C)O[C@@H]2C)C[C@H](O)[C@@H]1O
inactive: [1] | [8] | [4] | [6] | [9]
active: [2] 0.0564 µM | [5] 0.0564 µM

O=[N+]([O-])c1ccc2c3c(cccc13)CC2
inactive: [2] | [4] | [6] | [9] | [7]
active: [1] 26.7 µM | [5] 4.23 µM

Nc1ccc(-c2ccc(N)c(Cl)c2)cc1Cl
inactive: [1] | [2] | [4] | [7]
active: [8] 46.5 µM | [5] 27.4 µM | [9] 24.3 µM

COC[C@H](C)N(C(=O)CCl)c1c(C)csc1C
active: [5] 30.6 µM
not listed: [4] | [8] | [10]
inactive: all other assays above

Oc1ccc(-c2ccccc2)cc1
active: [8] 149 µM | [10] 176 µM | [4] 100 µM | [7] 145 µM
inactive: [1] | [2] | [5] | [6]

Nc1cccc(Cl)c1
inactive: [1] | [2] | [5] | [6] | [9]

C[C@H]1CCCC(=O)CCC/C=C/c2cc(O)cc(O)c2C(=O)O1
active: [3] 23.7 µM | [5] 0.665 µM
inactive: [1] | [2] | [4] | [6] | [7]

COc1cc(-c2ccc(N)c(OC)c2)ccc1N
inactive: [1] | [2] | [3] | [4] | [5] | [7]
active: [4] 19.9 µM | [5] 25.2 µM | [6] 43.9 µM and 11.8 µM | [9] 15.7 µM and 33.6 µM

O=P(O)(O)CN(CP(=O)(O)O)CP(=O)(O)O
not listed: [8] | [10]
inactive: all other assays above

ClCCBr
not listed: [3]
inactive: all other assays above

CC(C)(C)c1cc(O)ccc1O
active: [3] 187 µM | [8] 120 µM | [4] 124 µM | [5] 4.27 µM | [6] 65.6 µM | [7] 179 µM
inactive: [2] | [10]

CCc1ccccc1C
not listed: [8] | [10]
inactive: all other assays above

c1ccc(N=NNc2ccccc2)cc1
inactive: [1] | [2]
active: [3] 151 µM | [5] 25.8 µM | [6] 21.7 µM | [7] 145 µM

CCCCP(CCCC)CCCC
inactive: [1] | [2] | [3] | [4] | [7]
active: [5] 23.6 µM

CC(=[OH+])/C=C(/C)[O-].CC(=[OH+])/C=C(/C)[O-].CC(=[OH+])/C=C(/C)[O-].[Al]
inactive: [1] | [2] | [3] | [5] | [6] | [9]
